# ChEMBL document CHEMBL3988442, “University of Dundee, Small-Polar-MMV Screening Library” (2021)
# Values joined by “and” are separate entries in the source; they are usually repeats but may differ in a detail not shown here. Identical values can stand only once. About 1,200 (3.2%) of roughly 38,000 compounds showed an effect of 50% or more. The median lay at about -58%. The entries come from a sample that favours strong results as a whole.
# System: Plasmodium falciparum
# Experiment: Calibr Malaria Delayed Death Assay SOP
# Type: functional, organism-based
# Set-up: scale not given: in the data most compounds retested in dose-response had high values
# Conditions: concentration 4.99e-06 (unit not given; other assays of the set use mol/L)
SMILES,Percent Effect [%],Percent Effect (4.99 µM)
CCOCC1CN(C(=O)c2cnccn2)Cc2cnn(CC3CC3)c21.O=C(O)C(F)(F)F (stereo not given),-137.9,–
c1csc(CN2CCCN(c3ccc(Cn4ccnc4)cn3)CC2)c1,-41.75,–
CCN(C)CC(C)Cn1cnc(-c2ccccc2)c1C (stereo not given),-12.51,–
O=C(c1ccc(-n2cccc2)c(F)c1)N1CCCN2CCCC2C1 (stereo not given),6.651,–
CCc1c(C)sc2ncnc(N3CC[C@@H](N4CCOCC4)[C@H](O)C3)c12,-5.608,–
Cn1nc2c(c1NC(=O)c1ccc(C3CCCN3C3CCC3)s1)CCC2 (stereo not given),4.44,–
CCn1cc(NS(=O)(=O)c2ccc(Br)s2)c(C(=O)NCC(C)C)n1,-19.45,–
FC1(F)CCNCC12CCN(c1ccccn1)C2 (stereo not given),56.42,–
O=C(c1cnn(-c2ccccc2Cl)c1)N1CCN(CCO)CC1,-76.86,–
Cc1nn(C)c2nc(N3CCNC(=O)C3Cc3ccccc3)sc12 (stereo not given),-89.32,–
COc1ccccc1OCC(=O)NCC(O)(c1cccs1)C1CC1 (stereo not given),-17.87,–
CN(CC1(O)CCCN(Cc2cccc(F)c2F)C1=O)C1CCCCC1 (stereo not given),63.45,–
CC(C)NC(=O)N1CC[C@@H]2CN(S(C)(=O)=O)CCO[C@@H]2C1,-58.18,–
Cc1cc(F)cc2c(N3CCC(S(N)(=O)=O)CC3)c(C#N)cnc12,-75.95,–
c1ccc(-c2nc(CNC3CCc4ncnn4C3)no2)cc1 (stereo not given),-138.7,–
CC(C)n1nc(CN2CCCC2)c2c1CN(CC1CC1)CC2.O=C(O)C(F)(F)F.O=C(O)C(F)(F)F,54,–
CNS(=O)(=O)c1cccc(C(C)NCc2ccncc2)c1 (stereo not given),-55.25,–
Cc1cccc(CN(C(=O)CCn2cncn2)C(C)C)c1,-52.83,–
Cc1[nH]ncc1C(=O)NCC(CO)Cc1ccc(Cl)cc1 (stereo not given),-37.01,–
CCn1nc(C)c2nc(C(C)C)nc(N3CCC(O)CC3)c21,-68.6,–
COc1ccccc1N1CCC(NCc2c(C)noc2C)C1 (stereo not given),24.81,–
NC(=O)C(NC1CCN(CC2CCCCC2)CC1)c1ccccc1 (stereo not given),-76.74,–
CCN(CC1CCCN(CCc2cccc(OC)c2)C1)C(=O)CN(C)C (stereo not given),83.05,–
CN(CC1Cc2ccccc2CN1C)c1nc(N)nc2c1CCNCC2 (stereo not given),-16.74,–

SMILES,Percent Effect [%],Percent Effect (4.99 µM)
CC(Cc1ccccc1F)C(=O)Nc1cccc(OCC(N)=O)c1 (stereo not given),-53.66,–
CSC1(CNC(=O)NC(C)c2ccc(F)cc2)CCOCC1 (stereo not given),-168.4,–
Cc1ccnc(N2CCCC(c3nncn3C3CC3)C2)n1 (stereo not given),-51.92,–
Cc1ccc(C2(CN(C)Cc3c(C)nn(C)c3C)CCNCC2)nc1,16.34,–
O=C(CCc1ccccc1)NCC1CCN(Cc2ccccc2)CC1,43.31,–
CC(NCCn1cccn1)c1cc(F)ccc1F (stereo not given),0.142,–
CC(C)(C)C1CC(=O)Nc2c1cnn2Cc1ccco1 (stereo not given),-56.11,–
CN1[C@H](Cn2cncn2)C[C@@H]2CN(Cc3ccsc3)CC[C@@H]21.O=C(O)C(F)(F)F.O=C(O)C(F)(F)F,35.13,–
COCCN1C[C@@H]2[C@@H](OC)CCN(Cc3ccsc3)[C@@H]2C1.O=C(O)C(F)(F)F.O=C(O)C(F)(F)F,66.72,–
COc1ccccc1C(O)Cn1cc(C(=O)NCc2ccco2)nn1 (stereo not given),-49.33,–
CC(C)NC(=O)C1CCN(C(C)C(=O)N2CCc3sccc3C2)CC1 (stereo not given),-19.38,–
OCC1(Cc2cccc(Cl)c2)CCCN(c2ncccn2)C1 (stereo not given),-87.85,–
Nc1nc2c(c(N3CCCC(c4nnc5ccccn45)C3)n1)CCNC2 (stereo not given),84.29,–
Cc1nc(N2CCCC(N3CCCC3)C2)c2cnn(C)c2n1 (stereo not given),-29.13,–
CCN1C[C@H]2[C@@H](C1)N(S(=O)(=O)c1ccccc1)CC[C@H]2OC.O=C(O)C(F)(F)F,60.81,–
CC(CCc1ccccc1)NC(=O)CNCCCN(C)C.O=C(O)C(=O)O (stereo not given),-24.06,–
COCCN1CC[C@H](OC)[C@@H]1Cc1ccccc1.O=C(O)C(F)(F)F,62.78,–
CC(C)C(CNCc1cccc2c1OCO2)N1CCOCC1 (stereo not given),75.82,–
Cc1cccc(CCC(=O)Nc2ccnn2C2CCS(=O)(=O)C2)c1 (stereo not given),-75.57,–
O=C(c1occc1CN1C(=O)Cc2ccccc21)N1CC(O)C1,-91.69,–
CC(c1cccc(O)c1)N(C)S(N)(=O)=O (stereo not given),-84.23,–
COc1ccc(S(=O)(=O)N2Cc3c(CN(C)C)nn(C)c3C2)cc1.O=C(O)C(F)(F)F,40.82,–
CCCNC(=O)CCNc1cncc(-n2nc(C)cc2C)n1,-96.17,–
O=C(CCn1ccc2ccc(Br)cc21)/N=c1\[nH]nc(C2CCCO2)s1 (stereo not given),-91.4,–

SMILES,Percent Effect [%],Percent Effect (4.99 µM)
Cc1ccnc(NC(=O)c2cccc(OCc3nnnn3C)c2)c1,-241.7,–
Cc1ccc(-c2n[nH]cc2CNCC2CCS(=O)(=O)C2)o1 (stereo not given),-9.681,–
COc1cccc(CN(C)Cc2nc(C(C)C)no2)c1,-65.15,–
O=c1cc(CN(Cc2ccco2)C2CC2)nc2ccc(Br)cn12,-50.29,–
OC1CCN(Cc2ccc(CNc3ncc(Cl)cc3F)cc2)CC1,26.38,–
CC1CCCN(C(=O)Nc2cccc(CN3CCOC3=O)c2)C1 (stereo not given),-90.51,–
COCCNC(=O)c1nc(-c2ccc3cc[nH]c3c2)no1,-158.8,–
Clc1cc(NCc2ccncc2)nc2[nH]ccc12,63.3,–
Cc1noc(CN(C)CC2CCN(CCO)CC2)n1,-70.26,–
CCCS(=O)(=O)N1CCC2(CN(c3ccccc3)C(=O)CN2C)C1.O=C(O)C(F)(F)F (stereo not given),-40.82,–
CN(C)C1Cc2ccccc2N(S(=O)(=O)c2cccc(C#N)c2)C1 (stereo not given),75.93,–
CCN1CCN(c2ccc(NC(C)c3nc(C(C)C)no3)c(C)c2)CC1 (stereo not given),-29.45,–
CC(C)(NCc1ccc(C#N)cc1)c1ccc2c(c1)OCO2,-3.807,–
COCC(O)CN(C)c1ccnc2ccc(Cl)cc12 (stereo not given),-46.57,–
CCn1cc(CN2CCCC(COc3ccccc3F)C2)cn1 (stereo not given),72.55,–
COc1cccc(CNc2cc(C)nc(-c3ccncc3)n2)c1O,-16.17,–
COC(=O)CNCC1(O)CCCN(Cc2cccc(F)c2F)C1=O (stereo not given),-57.14,–
Cn1cc(CN2CCCC(CCc3ccccc3C(F)(F)F)C2)cn1 (stereo not given),87.33,–
CC1=Nc2c(c(=O)[nH]n2C2CCCC2)C(c2cccnc2)S1 (stereo not given),–,-22.61% and -27.75%
Cc1ccccc1Oc1ncccc1CNC1CCC1,31.34,–
COc1ccccc1CC(=O)N1CC[C@H](O)[C@]2(CCCO2)C1,-156.8,–
CCc1cnc(CN(C)C2CCN(CCCS(=O)(=O)NC)C2)o1 (stereo not given),-85.83,–
